Several values for one entry are separate records, joined by “and”; a condition that tells them apart may be missing. Identical values can stand only once. The whole screen tested about 5,500 compounds, of which about 2,000 (36%) were called active. Not shown: some 18% with an inconclusive outcome. No stated cut-off is given here; in the data, active means normalized growth mostly below about 0.91 (no sharp cut-off); inconclusive means no clear call, values can overlap the other calls; inactive means mostly above about 0.92. The list shows a part of the results.
Experiment: chemical genetic growth profiling, strain panel (AID 1159580);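 further: tested at 20 µM; growth read once vehicle control cultures reached saturation at 30 °C; 1 = growth at the plate median or of vehicle wells; lower values mean less growth of the strain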
Details: S. cerevisiae deletion strains, growth OD

Measured: normalized growth

CN(C)C(=O)Oc1ccc[n+](C)c1
inactive: locus YAL021C, strain ccr4, active compounds read low 1 | locus YAL026C, strain drs2, active compounds read low 1.01 | locus YAL030W, strain snc1, active compounds read low 0.998 | locus YAL040C, strain CLN3, active compounds read low 0.966 | locus YBL061C, strain skt5, active compounds read low 0.999 | locus YBR009C, strain hhf1, active compounds read low 0.996 | locus YBR021W, strain FUR4, active compounds read low 1.02 | locus YBR023C, strain chs3, active compounds read low 1 | locus YBR171W, strain sec66, active compounds read low 1 | locus YBR229C, strain ROT2, active compounds read low 1.02 | locus YBR231C, strain swc5, active compounds read low 1.03 | locus YBR279W, strain paf1, active compounds read low 1 | locus YCL011C, strain gbp2, active compounds read low 0.998 | locus YCL016C, strain dcc1, active compounds read low 1.01 | locus YCL029C, strain bik1, active compounds read low 1.02 | locus YCL061C, strain MRC1 (second series), active compounds read low 0.992 | locus YCL061C, strain MRC1, active compounds read low 1.01 | locus YCL069W, strain vba3, active compounds read low 1 | locus YCR088W, strain abp1, active compounds read low 1 | locus YDL005C, strain med2, active compounds read low 1 | locus YDL035C, strain GPR1, active compounds read low 1.03 | locus YDL040C, strain nat1, active compounds read low 1 | locus YDL074C, strain BRE1, active compounds read low 1 | locus YDL101C, strain DUN1, active compounds read low 1.01 | locus YDL134C, strain PPH21, active compounds read low 1.03 | locus YDL185W, strain tfp1, active compounds read low 1.01 | locus YDL192W, strain arf1, active compounds read low 1.02 | locus YDR001C, strain nth1, active compounds read low 1 | locus YDR069C, strain doa4, active compounds read low 1 | locus YDR101C, strain arx1, active compounds read low 1.02 | locus YDR137W, strain rgp1, active compounds read low 1.03 | locus YDR159W, strain sac3, active compounds read low 1 | locus YDR162C, strain NBP2, active compounds read low 1.02 | locus YDR195W, strain ref2 0.99 | locus YDR297W, strain sur2, active compounds read low 0.999 | locus YDR318W, strain mcm21, active compounds read low 1.02 | locus YDR334W, strain swr1, active compounds read low 1 | locus YDR335W, strain msn5, active compounds read low 0.996 | locus YDR363W, strain ESC2, active compounds read low 0.885 | locus YDR388W, active compounds read low 1.02 | locus YDR392W, strain spt3, active compounds read low 0.996 | locus YDR502C, strain sam2, active compounds read low 1.02 | locus YEL003W, strain gim4, active compounds read low 0.993 | locus YEL037C, strain rad23, active compounds read low 0.991 | locus YEL061C, strain CIN8 (second series), active compounds read low 0.993 | locus YEL061C, strain CIN8, active compounds read low 1.01 | locus YER002W, strain NOP16, active compounds read low 1.01 | locus YER015W, strain faa2, active compounds read low 0.989 | locus YER016W, strain bim1, active compounds read low 1 | locus YER110C, active compounds read low 1.03 | locus YER111C, strain swi4, active compounds read low 1.02 | locus YER155C, strain BEM2 (second series), active compounds read low 0.994 | locus YER155C, strain BEM2, active compounds read low 1.02 | locus YER167W, strain BCK2, active compounds read low 1.02 | locus YFR010W, strain ubp6, active compounds read low 1.01 | locus YGL078C, strain dbp3, active compounds read low 1.01 | locus YGL086W, strain mad1, active compounds read low 1 | locus YGL167C, strain pmr1, active compounds read low 1.01 | locus YGL173C, strain kem1, active compounds read low 1.01 | locus YGL227W, strain vid30, active compounds read low 1.01 | locus YGL240W, strain doc1, active compounds read low 1.01 | locus YGL248W, strain PDE1, active compounds read low 1 | locus YGL253W, strain hxk2, active compounds read low 1 | locus YGR135W, strain pre9, active compounds read low 1.05 | locus YGR229C, strain SMI1, active compounds read low 1.01 | locus YGR252W, strain gcn5, active compounds read low 1.01 | locus YHR013C, strain ard1, active compounds read low 1.01 | locus YHR027C, strain rpn1, active compounds read low 1.01 | locus YHR030C, strain SLT2, active compounds read low 1.02 and 1.01 | locus YHR079C, strain IRE1 (second series), active compounds read low 1.01 | locus YHR079C, strain IRE1, active compounds read low 1 | locus YHR094C, strain hxt1, active compounds read low 1.02 | locus YHR129C, strain ARP1, active compounds read low 1.01 | locus YHR142W, strain chs7, active compounds read low 0.994 | locus YHR200W, strain rpn10, active compounds read low 1.02 | locus YIL066C, strain RNR3, active compounds read low 1.02 | locus YIL073C, strain SPO22, active compounds read low 1.06 | locus YIL125W, strain kgd1, active compounds read low 1.02 | locus YIR030C, strain dcg1, active compounds read low 1.02 | locus YJL092W, strain hpr5, active compounds read low 1.02 | locus YJL095W, strain BCK1 (second series), active compounds read low 1.01 | locus YJL095W, strain BCK1, active compounds read low 0.994 and 1.04 | locus YJL115W, strain asf1, active compounds read low 0.993 | locus YJL129C, strain trk1, active compounds read low 1.01 | locus YJL134W, strain LCB3, active compounds read low 1.01 | locus YJL154C, strain vps35, active compounds read low 0.995 | locus YJL164C, strain tpk1, active compounds read low 1 | locus YJL166W, strain qcr8, active compounds read low 0.996 | locus YJL168C, strain set2, active compounds read low 1.01 | locus YJL187C, strain SWE1 (second series), active compounds read low 1 | locus YJL187C, strain SWE1, active compounds read low 1 | locus YJR043C, strain POL32, active compounds read low 1 | locus YJR066W, strain TOR1, active compounds read low 0.966

— PubChem BioAssay AID1159580 (chemical genetic matrix, 2015)
